According to PubChem BioAssay:
Several values for one entry are separate records, joined by “and”; a condition that tells them apart may be missing. Equal values may be shown once. Activity calls are given as the source filed them.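 The calls were made as follows, unless noted: active = compounds whose cell count with miR-34 switched on is under 0.7 times the count with it off; inactive = the rest.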

What was measured:
[1] = sensitizers of A549 cells to miR-34 induction, primary screen, imaging, A549 dox-inducible miR-34, nuclei and caspase counts (AID 1347080); conditions: A549 miR-34 inducible, Hoechst nuclei count, 48 h
[2] = phospholipid biosynthesis inhibitors in animal cells, primary screen, cell-based, LOPAC library, screen 4 (AID 1347384; call rule not given here); conditions: phospholipid biosynthesis inhibition screen, at 10 µM
[3] = target: NAD(+) hydrolase SARM1 (Homo sapiens) (UniProt Q6SZW1); assay: SARM1 TIR NADase inhibitors, cell lysate, NAD-Glo luminescence (AID 1508614;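 active = compound whose remaining NAD level is above about 45 nM, limit read from the data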;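 also: higher remaining NAD means stronger inhibition of SARM1 NADase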); conditions: SAM-TIR HEK293T lysate NADase, at 1 µM, stronger effect = higher value
[4] = target: Mitogen-activated protein kinase 7 (Homo sapiens) (UniProt Q13164); assay: ERK5 transactivation activators in reporter cells, primary screen, cell-based, HTS (AID 1508626;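 active = luciferase signal above three times the same-plate solvent-only control wells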;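 also: luciferase driven by Gal4-ERK5 fusion binding five Gal4 sites before minimal TATA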); conditions: HeLa Gal4-ERK5 transactivation, 18 h, at 5 µM, stronger effect = higher value
[5] = viability rescue of complex I mutant cybrids, primary screen, cell-based, galactose medium, ATP luminescence (AID 1645843;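 active = z-score of at least 1.8 in each of two replicates, scored against plate mean and spread of sample wells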;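 also: positive z means more ATP and so rescue of galactose-driven cybrid death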); conditions: complex I mutant cybrid cells, 72 h, stronger effect = higher value
[6] = survival rescue of mitochondrial mutant cells in low glucose, primary screen, MELAS cybrids, Rieske KO mouse fibroblasts, CellTiter-Glo (AID 1508586;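 active = mean z-score across replicates of 1.96 or higher in either the MELAS or the Rieske mutant cell line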;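 also: z relative to plate mean and SD of compound and empty wells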)
[7] = stronger effect = lower value, cell number ratio, induced over uninduced
[8] = measured here: relative caspase fold change +Dox/-Dox
[9] = measured here: total cells with miR-34 induction, stronger effect = lower value
[10] = measured here: total cells without miR-34 induction
[11] = MELAS cybrid survival, CellTiter-Glo 48 h, stronger effect = higher value
[12] = Rieske KO mouse fibroblast survival, CellTiter-Glo 72 h

Mitogen-activated protein kinase 7 (Homo sapiens), sequence (Q13164 whole entry, looked up, the tested form may be a part): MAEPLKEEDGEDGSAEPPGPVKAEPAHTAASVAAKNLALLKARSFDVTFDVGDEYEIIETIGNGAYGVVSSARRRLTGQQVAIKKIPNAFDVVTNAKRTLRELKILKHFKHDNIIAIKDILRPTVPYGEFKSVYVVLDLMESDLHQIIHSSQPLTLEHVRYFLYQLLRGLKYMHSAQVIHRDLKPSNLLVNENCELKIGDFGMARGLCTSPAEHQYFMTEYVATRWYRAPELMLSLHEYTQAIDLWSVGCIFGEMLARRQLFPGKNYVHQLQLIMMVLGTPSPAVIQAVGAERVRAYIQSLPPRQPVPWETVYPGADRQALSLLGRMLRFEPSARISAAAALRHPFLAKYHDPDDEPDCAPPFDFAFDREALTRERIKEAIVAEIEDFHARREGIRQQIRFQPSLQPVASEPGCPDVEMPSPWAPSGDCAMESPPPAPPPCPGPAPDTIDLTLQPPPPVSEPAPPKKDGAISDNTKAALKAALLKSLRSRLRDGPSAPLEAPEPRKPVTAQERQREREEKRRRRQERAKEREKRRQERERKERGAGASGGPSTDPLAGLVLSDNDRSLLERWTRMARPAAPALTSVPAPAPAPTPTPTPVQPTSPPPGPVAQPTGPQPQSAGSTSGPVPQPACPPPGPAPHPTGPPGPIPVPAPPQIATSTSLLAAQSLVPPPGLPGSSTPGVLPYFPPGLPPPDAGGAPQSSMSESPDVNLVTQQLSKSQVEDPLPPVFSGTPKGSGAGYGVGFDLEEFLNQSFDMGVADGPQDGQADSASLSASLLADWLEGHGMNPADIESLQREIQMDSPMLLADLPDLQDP
NAD(+) hydrolase SARM1 (Homo sapiens), sequence (Q6SZW1 whole entry, looked up, the tested form may be a part): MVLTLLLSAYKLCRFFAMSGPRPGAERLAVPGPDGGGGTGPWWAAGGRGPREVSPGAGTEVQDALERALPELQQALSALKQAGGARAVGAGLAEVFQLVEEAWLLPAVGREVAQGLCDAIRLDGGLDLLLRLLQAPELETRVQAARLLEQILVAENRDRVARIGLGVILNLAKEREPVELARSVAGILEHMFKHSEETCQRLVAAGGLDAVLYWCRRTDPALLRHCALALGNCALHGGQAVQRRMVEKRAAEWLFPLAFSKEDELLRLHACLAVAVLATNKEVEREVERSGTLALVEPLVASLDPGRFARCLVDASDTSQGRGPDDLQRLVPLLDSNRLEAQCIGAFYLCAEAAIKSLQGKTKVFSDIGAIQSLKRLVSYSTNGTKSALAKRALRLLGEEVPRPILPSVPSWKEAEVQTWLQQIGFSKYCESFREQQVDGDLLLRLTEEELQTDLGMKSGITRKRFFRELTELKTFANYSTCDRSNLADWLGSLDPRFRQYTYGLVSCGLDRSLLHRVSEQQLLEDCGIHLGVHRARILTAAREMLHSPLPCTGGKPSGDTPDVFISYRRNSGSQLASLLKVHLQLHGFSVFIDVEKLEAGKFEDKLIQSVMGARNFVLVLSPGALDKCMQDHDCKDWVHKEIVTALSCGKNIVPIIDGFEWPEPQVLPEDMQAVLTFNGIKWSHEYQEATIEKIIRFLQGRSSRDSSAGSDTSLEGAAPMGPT

Row | SMILES | fold change [1, 7] | fold change [1, 8] | cell count [1, 9] | cell count [1, 10] | outcome [2] | remaining NAD [3] | luciferase signal [4] | z-score [5] | z-score [6, 11] | z-score [6, 12]
1 | CN(C)CC[C@@H](c1ccc(Cl)cc1)c1ccccn1 | 1.01 (inactive) | 1.39 | 9880 | 9740 | inactive | 10 nM (inactive) | 40 AU (inactive) | -0.155 (inactive) |  | 
2 | CCN(CC)CCNc1ccc(CO)c2sc3ccccc3c(=O)c12 | 0.933 (inactive) and 0.872 (inactive) | 1.29 and 1.89 | 3110 and 3390 | 3340 and 3880 |  | 10 nM (inactive) | 36 AU (inactive) |  | 4.63 (active) | 0.873
3 | Nc1ccc(C(=O)NCC(=O)O)cc1 | 0.905 (inactive) and 0.867 (inactive) and 0.907 (inactive) | 1.12 and 0.765 and 3.35 | 9600 and 8480 and 12000 | 10600 and 9780 and 13300 |  | 10 nM (inactive) | 20 AU (inactive) |  | -0.372 (inactive) and 0.514 (inactive) | -0.0832 and -0.331
4 | CCN(CCCCOC(=O)c1ccc(OC)c(OC)c1)C(C)Cc1ccc(OC)cc1 (stereo not drawn) | 0.98 (inactive) and 0.929 (inactive) | 1.13 and 3.04 | 7620 and 11300 | 7780 and 12200 |  | 10 nM (inactive) | 52 AU (inactive) |  | 1.33 (inactive) | 0.343
5 | Cc1c(C(N)=O)cc([N+](=O)[O-])cc1[N+](=O)[O-] | 1.04 (inactive) | 1.27 | 8930 | 8590 |  | 10 nM (inactive) | 68 AU (inactive) |  | -0.219 (inactive) | -0.175
6 | O=C(O)c1ccccc1C(=O)Nc1ccc(S(=O)(=O)Nc2nccs2)cc1 | 0.914 (inactive) and 0.897 (inactive) | 1.08 and 2.76 | 8730 and 11300 | 9550 and 12600 |  | 10 nM (inactive) | 92 AU (inactive) |  | 0.52 (inactive) | 0.0843
7 | COc1ccc(C(=O)c2ccccc2O)c(O)c1 | 0.854 (inactive) and 0.825 (inactive) | 1.04 and 0.52 | 8680 and 11300 | 10200 and 13700 |  | 10 nM (inactive) | 92 AU (inactive) |  | 0.849 (inactive) | -0.0959
8 | CC(C(=O)O)c1ccc2c(c1)[nH]c1ccc(Cl)cc12 (stereo not drawn) | 0.887 (inactive) and 0.921 (inactive) | 0.75 and 3.71 | 8310 and 12000 | 9370 and 13100 |  | 10 nM (inactive) | 16 AU (inactive) |  | -0.267 (inactive) and -0.0777 (inactive) | -0.169 and 0.447
9 | CCN(CC)Cc1cc(Nc2ccnc3cc(Cl)ccc23)ccc1O | 0.891 (inactive) | 1.28 | 7140 | 8010 |  | 10 nM (inactive) | 60 AU (inactive) |  | 0.684 (inactive) | 0.737
10 | CC(=O)Nc1ccccc1 | 0.942 (inactive) and 0.865 (inactive) | 0.456 and 3.01 | 7610 and 11100 | 8080 and 12800 |  | 10 nM (inactive) | 60 AU (inactive) |  | -0.316 (inactive) | -0.0672
11 | CN(C)CCOC(=O)C(c1ccccc1)C1(O)CCCC1 (stereo not drawn) | 0.97 (inactive) and 0.896 (inactive) | 0.779 and 1.74 | 9700 and 10300 | 10000 and 11500 |  | 10 nM (inactive) | 104 AU (inactive) |  | 0.757 (inactive) | 0.693
12 | CCN(CC)CCOC(=O)C(c1ccccc1)c1ccccc1 | 0.854 (inactive) and 1.02 (inactive) and 0.902 (inactive) | 1.3 and 0.648 and 3.67 | 8150 and 4320 and 11300 | 9550 and 4250 and 12500 |  | 10 nM (inactive) | 84 AU (inactive) |  | -0.171 (inactive) and -1.08 (inactive) | 0.0167 and -0.106
13 | CCN(CC)CCOC(=O)C(Cc1cccc2ccccc12)CC1CCCO1 (stereo not drawn) | 0.845 (inactive) and 0.836 (inactive) | 1.23 and 5.94 | 9000 and 10700 | 10700 and 12800 |  | 10 nM (inactive) | 36 AU (inactive) |  | 0.101 (inactive) | -0.0853
14 | Cc1cc(-c2ccccc2)nnc1NCCN1CCOCC1 | 0.881 (inactive) and 0.888 (inactive) | 0.934 and 3.7 | 8700 and 11800 | 9870 and 13300 |  | 10 nM (inactive) | 48 AU (inactive) |  | 0.442 (inactive) | 0.39
15 | CC1(C)OC(=O)NC1=O | 0.858 (inactive) and 0.827 (inactive) | 1.35 and 1.46 | 8730 and 10500 | 10200 and 12700 |  | 10 nM (inactive) | 64 AU (inactive) |  | -0.0486 (inactive) | -0.442
16 | Cc1ccnc(NS(=O)(=O)c2ccc(N)cc2)n1 | 0.871 (inactive) and 0.913 (inactive) | 1.08 and 0.734 and 2.66 | 8890 and 7940 and 11400 | 10200 and 8690 and 12500 |  | 10 nM (inactive) | 68 AU (inactive) |  | -0.105 (inactive) and 0.577 (inactive) | -0.152 and -0.312
17 | Cc1ccc2c(Cl)cc(Cl)c(O)c2n1 | 0.915 (inactive) and 0.981 (inactive) | 0.745 and 0.409 | 9230 and 3330 | 10100 and 3390 |  | 10 nM (inactive) | 32 AU (inactive) |  | -0.257 (inactive) | -0.123
18 | COc1ccc(C(=O)c2ccccc2)c(O)c1 | 0.864 (inactive) and 0.859 (inactive) | 1.19 and 0.952 | 7820 and 11100 | 9050 and 12900 |  | 10 nM (inactive) | 36 AU (inactive) |  | -0.0705 (inactive) | -1.09

Row | SMILES | fold change [1, 7] | fold change [1, 8] | cell count [1, 9] | cell count [1, 10] | outcome [2] | remaining NAD [3] | luciferase signal [4] | z-score [5] | z-score [6, 11] | z-score [6, 12]
19 | CCCCOc1ccc(C(=O)CCN2CCCCC2)cc1 | 0.869 (inactive) and 0.898 (inactive) and 0.904 (inactive) | 1.13 and 0.697 and 1.7 | 8270 and 5950 and 11300 | 9520 and 6630 and 12500 |  | 10 nM (inactive) | 40 AU (inactive) |  | -0.438 (inactive) and 1.08 (inactive) | 0.0294 and 0.0562
20 | Nc1ccc(S(=O)(=O)Nc2ccc(Cl)nn2)cc1 | 0.789 (inactive) and 0.924 (inactive) | 1.6 and 3.43 | 7930 and 11400 | 10000 and 12300 |  | 10 nM (inactive) | 168 AU (inactive) |  | 0.0891 (inactive) | 0.0567
21 | Cc1ccccc1OCC(O)CO (stereo not drawn) | 0.91 (inactive) and 0.921 (inactive) | 0.936 and 3.64 | 8610 and 11300 | 9470 and 12300 |  | 10 nM (inactive) | 44 AU (inactive) |  | -0.331 (inactive) | -0.218
22 | CCCCC(CC)CN=C(N)NC(N)=NCCCCCCN=C(N)NC(N)=NCC(CC)CCCC (stereo not drawn) | 0.778 (inactive) | 1.43 | 389 | 500 |  | 10 nM (inactive) | 88 AU (inactive) |  | -2.81 | 8.3
23 | Cc1c(N(C)C)c(=O)n(-c2ccccc2)n1C | 0.875 (inactive) and 0.837 (inactive) | 1.16 and 0.645 and 2.71 | 7950 and 7780 and 11100 | 9080 and 9290 and 12700 |  | 10 nM (inactive) | 60 AU (inactive) |  | -0.0296 (inactive) and -0.452 (inactive) | -0.137 and 0.114
24 | O=C(O)c1ccccc1OP(=O)(O)O | 0.878 (inactive) | 1.05 | 9100 | 10400 |  | 10 nM (inactive) | 60 AU (inactive) |  | 0.629 (inactive) | -0.238
25 | NC(N)=NS(=O)(=O)c1ccc(N)cc1 | 0.891 (inactive) and 0.893 (inactive) and 0.92 (inactive) | 1.33 and 1.72 and 4.63 | 7720 and 8610 and 11300 | 8670 and 9630 and 12200 |  | 10 nM (inactive) | 188 AU (inactive) |  | -0.23 (inactive) and -0.511 (inactive) | -0.172 and -0.306
26 | O=C(O)c1cc(=O)c2ccccc2o1 | 0.884 (inactive) | 1.39 | 8030 | 9090 |  | 10 nM (inactive) | 52 AU (inactive) |  | -0.239 (inactive) | -0.17
27 | Cc1c(NC(=O)c2cccnc2)c(=O)n(-c2ccccc2)n1C | 0.892 (inactive) | 1.07 | 8460 | 9480 |  | 10 nM (inactive) | 56 AU (inactive) |  | 0.707 (inactive) | 0.58
28 | CCCCOC(=O)c1ccc(N)cc1 | 0.764 (inactive) and 0.971 (inactive) | 1.56 and 1.88 | 6730 and 8980 | 8820 and 9260 |  | 10 nM (inactive) | 56 AU (inactive) |  | 0.902 (inactive) | -0.282
29 | CCn1cc(C(=O)O)c(=O)c2cnc(N3CCNCC3)nc21 | 0.922 (inactive) | 1.25 | 9710 | 10500 |  | 10 nM (inactive) | 56 AU (inactive) |  | 0.675 (inactive) | 0.0409
30 | CCN(CC)CCOC(=O)C(c1ccccc1)C1CCCCC1 (stereo not drawn) | 0.896 (inactive) | 1.16 | 8670 | 9680 |  | 10 nM (inactive) | 52 AU (inactive) |  | -2.21 (inactive) | 0.0498
31 | CC(C)N=C(N)/N=C(\N)Nc1ccc(Cl)cc1 | 0.874 (inactive) and 0.829 (inactive) | 0.463 and 3.03 | 7740 and 10800 | 8860 and 13000 |  | 10 nM (inactive) | 84 AU (inactive) |  | -1.19 (inactive) | 0.61
32 | CC1CC(OC(=O)C(O)c2ccccc2)CC(C)(C)N1C (stereo not drawn) | 0.792 (inactive) | 1.56 | 7700 | 9720 |  | 10 nM (inactive) | 48 AU (inactive) |  | -0.0236 (inactive) | -0.373
33 | Cc1cc(=O)[nH]c(=S)[nH]1 | 0.999 (inactive) and 0.935 (inactive) | 0.275 and 0.458 | 8050 and 11700 | 8060 and 12500 |  | 10 nM (inactive) | 100 AU (inactive) |  | 0.105 (inactive) | -0.199
34 | C[C@@H]1C[C@H]2[C@@H]3C[C@H](F)C4=CC(=O)C=C[C@]4(C)[C@@]3(F)[C@@H](O)C[C@]2(C)[C@@]1(O)C(=O)CO | 0.863 (inactive) | 1.53 | 6000 | 6940 |  | 10 nM (inactive) | 116 AU (inactive) |  | 0.578 (inactive) | 0.936
35 | O=C(O)CCNC(=O)c1ccccc1 | 0.9 (inactive) | 0.686 | 8280 | 9200 |  | 10 nM (inactive) | 20 AU (inactive) |  | -0.217 (inactive) | -0.148
36 | O=C1c2ccccc2C(=O)C1c1ccccc1 | 0.851 (inactive) and 1.01 (inactive) and 0.873 (inactive) | 1.04 and 0.811 and 1.49 | 8760 and 1750 and 10200 | 10300 and 1740 and 11700 |  | 10 nM (inactive) | 52 AU (inactive) |  | -0.152 (inactive) and 0.54 (inactive) | -0.0639 and -0.0998
